The panel holds about 83,000 compounds, 20% with a hit somewhere; the sample as a whole holds those more often.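 The test compound was applied at a single concentration to cells in 96-well plates for 48 hours, and percent growth was recorded.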 Values without a mark were called inactive. Active and inactive are the calls of the source.

This test relates to SK-MEL-28 melanoma. Description: NCI-60 one-dose screen, 48 h (100 = growth as untreated, 0 = no growth, -100 = all killed). As to conditions: 10 µM unless noted. The protocol: Growth inhibition of the SK-MEL-28 human tumor cell line is measured as a screen for anti-cancer activity. Cells are grown in 96 well plates and exposed to the test compound for 48 hours. Compounds are tested at a single concentration, which is 10^-5 M for most compounds. The reported endpoint is percent growth (GI% or GIPRCNT), where numbers from 0 - 100% represent growth inhibition, and numbers from -100% - 0 represent cell death. For example, a value of 40 represents 60% growth inhibition. A value of 0 means no net growth occurred over the course of the experiment. A value of -40 indicates 40% of cells at the beginning of the experiment died by the end of the experiment. A value of -100 means all cells are dead at the end of the experiment.
NCI-60 Human Tumor Cell Lines Screen was performed using the standard one-dose NCI protocol, which is described in more detail at https://dtp.cancer.gov/discovery_development/nci-60/default.htm.
Compounds with GIPRCNT values below 10 were considered active. Activity score was based on GIPRCNT using the following formula: […]
Score is 0 for GIPRCNT values of 100 or above, 50 for GIPRCNT values of 0, and 100 for GIPRCNT values of -100.
In the case of `O=[N+]([O-])c1cc([N+](=O)[O-])c(Cl)cc1Cl`, the growth is -41.2% (active).

On to `O=[N+]([O-])CC(c1ccccc1Cl)c1c(-c2ccccc2)[nH]c2ccccc12` (stereo not given), for which the growth was 61.4%.

Regarding `ClCCN(CCCl)Cc1ccc(Nc2ccnc3cc(Cl)ccc23)cc1`, the growth was 67.1%.

For the molecule `COc1ccc(/C=C\c2cc(OC)c(OC)c(OC)c2)cc1OCC(=O)Nc1nc2ccc(OC(F)(F)F)cc2s1`, the growth is 34.4%.

On to `COc1cc2ncnc(Nc3ccc(F)c(Cl)c3)c2cc1OCC(=O)N1CCN(C)CC1`, for which the growth is 102%.

Take `CNC(=O)Oc1ccc2c(c1)OCO2`: the growth was 108%.

On to `C[Se]C(=O)c1ccccc1OC(C)=O`, for which the growth was 46.1%.

In the case of `O=C(N/N=C\c1ccc(N(CCCl)CCCl)cc1)c1cccc([N+](=O)[O-])c1`, the growth was 108%.

`COC(=O)C1OC(Oc2ccc(N(CCCl)CCCl)cc2)C(OC(C)=O)C(OC(C)=O)C1OC(C)=O` (stereo not given): the growth was 83.5%.

For the molecule `COC(=O)[C@H](Cc1c[nH]c2ccccc12)NC(=O)[C@@H](OC)[C@@H]1Cc2cc3cc(OC4CC(OC5CC(O)C(O)C(C)O5)C(O)C(C)O4)c(C)c(O)c3c(O)c2C(=O)[C@H]1OC1CC(OC2CC(OC3CC(C)(O)C(O)C(C)O3)C(O)C(C)O2)C(O)C(C)O1` (stereo not given in full), the growth was -27.9% (active).

In the case of `CC(C)CCC1(CCCl)C(=O)NC(=O)NC1=O`, the growth is 98.4%.

Consider `COc1cc2c(cc1OCCCCCn1c(-c3ccco3)nc3ccccc31)N=C[C@@H]1CCCN1C2=O`, for which the growth was -58.6% (active).

Turning to `c1cc2c(c3c1CCNC3)OCO2`, the growth was 109%.

`CCOc1ccc(/C=C/[N+](=O)[O-])cc1`: the growth was 110%.

For `O=C1OCCC1Br` (stereo not given), the growth was 99.5%.

As for `COc1cccc(C=NC(Cc2cnc[nH]2)C(=O)O)c1O` (stereo not given), the growth was 103%.

Regarding `N#CC1(c2ccccc2)CCN(Cc2ccccc2)CC1`, the growth was 122%.

Consider `COC(=O)[C@@H](C)C[C@H](Cc1ccccc1)NC(=O)c1csc([C@@H](C[C@H](C(C)C)N(C)C(=O)[C@H](C)NC(=O)[C@H]2CCCN2C)OC(C)=O)n1`, for which the growth is 70.1%.

For `COC(=O)[C@@H](C)C[C@H](Cc1ccccc1)NC(=O)c1csc([C@@H](C[C@H](C(C)C)N(C)C(=O)[C@@H](NC(=O)[C@H]2CCCN2C)C2CC2)OC(C)=O)n1`, the growth was 56.4%.

For `COc1ccc(NC([Se])=NC23CC4CC(CC(C4)C2)C3)cc1`, the growth was 13.2%.

On to `CSc1nc(Cl)cc(N2CC2)n1`, for which the growth is 121%.

In the case of `C[C@@]1(CCCCCCCCCc2ccc(O)cc2)C[C@]2(C)OC(=O)C[C@@H]2OO1`, the growth was 99.5%.

In the case of `CN(C)C(=O)Oc1ccccc1`, the growth was 111%.

Take `CC1(C)[C@H](O)[C@H](F)C[C@@]2(C)Oc3ccc(C(=O)Nc4ccc5c(c4)NC(=O)C54CCN(CCCCC#N)CC4)cc3C[C@H]12`: the growth was 4.12% (active).

For the molecule `CC[C@H](C)[C@H](NC(=O)c1nccn1C)C(=O)N(C)[C@H](C[C@@H](OC(C)=O)c1nc(C(=O)N[C@@H](Cc2ccccc2)C[C@H](C)C(=O)OC)cs1)C(C)C`, the growth is 51.2%.

For the molecule `O[C@H](CN1CC1)[C@@H](O)CN1CC1`, the growth was 106%.

On to `CC(=O)OC1CCC2(C)C(CCC3C2CC(=O)C2(C)C3CC(Sc3ccc(N(CCCl)CCCl)cc3)C2C(C)=O)C1` (stereo not given), for which the growth was 99.8%.

Turning to `CNC(=O)Oc1ccc(N(C)C)cc1C(C)C`, the growth is 101%.

Consider `Cc1ccc(S(=O)(=O)F)cc1C(=O)O`, for which the growth was 110%.

Regarding `CN1CC(CNC(=O)OCc2ccccc2)CC2c3cccc4c3c(cn4C)CC21` (stereo not given), the growth is -41.1% (active).

Regarding `O=C1C=C2C(=CCOC2O)O1` (stereo not given), the growth was 37.7%.

Turning to `CC[C@H](C)[C@H](NC(=O)[C@H]1CCCCN1C)C(=O)N(C)[C@H](C[C@@H](OC(C)=O)c1cccc(C(=O)N[C@@H](Cc2ccccc2)C[C@H](C)C(=O)O)n1)C(C)C`, the growth was 69.3%.

With `ClCCN(CCCl)c1nc(Cl)c(C2CC(c3ccccc3)=NN2c2cc(Cl)cc(Cl)c2)s1` (stereo not given), the growth was 106%.

Take `C=CCn1cc(C=C2C(=O)N(C)C(=O)N(C)C2=O)c2ccccc21`: the growth was 97.9%.

Take `CN(C)C(=O)Oc1ccc(Br)cc1`: the growth was 104%.

Take `CN(C)C1C(=O)C(C(N)=O)=C(O)C2(O)C(=O)C3=C(O)c4c(O)cccc4C(C)(O)C3CC12.[Cl][Sb]([Cl])[Cl]` (stereo not given): the growth is 47%.

As to `Cn1cc(-c2csc(-c3cn(CCN4CCOCC4)c4ccccc34)n2)c2cccnc21`, the growth is 78.2%.

For `COc1ccc2nc(NC(=O)COc3cc(/C=C\c4cc(OC)c(OC)c(OC)c4)ccc3OC)sc2c1`, the growth is 43.5%.

`C=C1C[C@](OC)([C@H](O)C(=O)N[C@@H](OC)[C@@H]2C[C@@H](O)C(C)(C)[C@@H](C[C@@H](COC)OC)O2)O[C@H](C)[C@@H]1C`: the growth is -100% (active).

As for `Cc1ccc(C(=O)NCCCOc2ccc(N3C(N)=NC(N)=NC3(C)C)cc2Cl)cc1S(=O)(=O)F`, the growth was 104%.

The values are drawn from PubChem BioAssay (NCI).
